# Measurements reported in PubChem BioAssay AID2216 (Broad Institute, 2009).
# Among all 300,000 compounds or so, about 3,300 (1.1%) were called active. Inconclusive results (about 6%) are left out.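 Rule for the calls: active = more than half of the replicate wells show a fall in the fluorescence ratio signal beyond about 16% (limit read from the data, passing the limit was not always enough); inconclusive = exactly half of the replicate wells pass the set limit; inactive = fewer than half of replicates pass the limit.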 This excerpt belongs to a sample that is enriched for actives.
# Test system: Ran GTPase (GTP-bound) - importin-beta complex
# Experiment: inhibitors of RanGTP-importin-beta interaction, primary screen, biochemical, FRET, CFP-Ran, YFP-importin-beta, homogeneous (AID 2216);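 note: 0% = DMSO wells and 100% = Ran loaded with GDP instead of GTP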
# Conditions: cell-free CFP-Ran/YFP-importin-beta FRET ratio; active compounds read high; concentration not given here
row,Compound,inhibition
1,CCCCCCCCCCCCN1[C@@H](CC(C)=O)c2cc(F)cc(F)c2S1(=O)=O,-0.304% (inactive)
2,CCn1c2ccccc2c2cc(NC(=O)CNC)ccc21,18.8% (active)
3,O=C(NCCOc1cccnc1)c1ccc(OC2CCN(Cc3ccccn3)CC2)cc1,0.854% (inactive)
4,CCOc1ccc(C(=O)NCCCN2CCCC2=O)cc1,3% (inactive)
5,COc1ccc(C)cc1NC(=O)CSc1ccc(Cl)cc1,27.5% (active)
6,COc1ccc(N2CCN(C(=O)/C(C#N)=C/c3ccccc3)CC2)cc1,-3.23% (inactive)
7,COC(=O)c1ccc(NCC(=O)c2ccccc2)cc1,1.3% (inactive)
8,O=C(Nc1ccc2sc3ccccc3c(=O)c2c1)c1ccccc1Cl,97.7% (active)
9,CCOc1ccc(CCNC(=O)COC(=O)c2ccc(F)c(S(=O)(=O)N3CCOCC3)c2)cc1OCC,-2.22% (inactive)
10,Cc1ccc(-n2c(=O)c(C#N)cc3c(=O)n4ccccc4nc32)cc1C,28% (active)
11,Cc1cccn2c(=O)c3cc(C(=O)NCC4CCCO4)c(=N)n(Cc4ccc(F)cc4)c3nc12 (stereo not drawn),188% (active)
12,COC(=O)NNC1=CC(=O)CC(C)(C)C1,2.34% (inactive)
13,CCCC1OC23CCCCC2C(C#N)(C#N)C1(C#N)C(=N)O3 (stereo not drawn),41.6% (active)
14,CCCNC(=O)c1ccc(N2CCC3(CC2)CC(c2cccc(Br)c2)=NO3)c(NC(=O)c2ccco2)c1,-1.47% (inactive)
15,CCCc1cc(=O)oc2c(C)c(OCC(=O)N3CCC(C(=O)O)CC3)ccc12,0.461% (inactive)
16,O=C(Nc1ccccc1N1CCCC1)c1ccc(F)c(S(=O)(=O)N2CCOCC2)c1,1.55% (inactive)
17,O=C(N/N=C/c1ccccn1)c1ccc(S(=O)(=O)N2CCCCCC2)cc1,3.77% (inactive)
18,COc1ccc(NS(=O)(=O)c2ccc(C)c(C(=O)N(C)Cc3ccc(OC)cc3OC)c2)cc1,-0.0635% (inactive)
19,Cc1cc(C)c(OCC(=O)N/N=C/c2ccco2)c(C)c1,-4.28% (inactive)
20,Cc1cccn2c(=O)c3cc(C(=O)N4COCC4(C)C)n(C)c3nc12,-4.28% (inactive)
21,CCOC(=O)N1CCN(CC(=O)Nc2cc(C)nn2-c2nc3ccccc3s2)CC1,-2.13% (inactive)
22,CCCc1nnc(NC(=O)c2cccs2)s1,-123% (inactive)

row,Compound,inhibition
1,CC1(C)CC(=O)C=C(Nc2ccccc2)C1,11.7% (inactive)
2,N#CC1=C(N)C(C#N)(C#N)[C@H](c2ccsc2)[C@H]2COCC=C12,-27% (inactive)
3,C=C(C)CNC(=O)c1ccc(OC2CCN(C(=O)COC)CC2)cc1,-0.667% (inactive)
4,O=C(NCCc1c[nH]c2ccccc12)C(=O)NCC1CCCO1 (stereo not drawn),0.222% (inactive)
5,COc1cnn(-c2ccc([N+](=O)[O-])cc2)c(=O)c1Cl,9.19% (inactive)
6,CCN(CC(=O)Nc1ccc(S(=O)(=O)N2CCCC2)cc1)CC(=O)Nc1cccc(OC)c1,4.35% (inactive)
7,Cc1noc(C)c1CSCC(=O)N(CCC(C)C)c1c(N)n(Cc2ccccc2)c(=O)[nH]c1=O,-1.15% (inactive)
8,O=C(NCc1ccc(Cl)cc1)C(=O)NCC1CCCN1S(=O)(=O)c1cccs1 (stereo not drawn),-0.323% (inactive)
9,N#CC1=C(N)Oc2c(sc3ccccc23)C1c1ccco1 (stereo not drawn),54.7% (active)
10,Cc1onc(-c2c(F)cccc2Cl)c1C(=O)N(C)CC(=O)Nc1cccc(F)c1,0.755% (inactive)
11,CCOC(=O)c1cc(C#N)c(N2CCCCC2)nc1-c1ccccc1,-3.84% (inactive)
12,Cc1ccccc1N/N=C/c1ccc(N2CCOCC2)cc1,1.62% (inactive)
13,COc1ccc(-c2cc(C(=O)N(C)CC(=O)Nc3ccccc3Cl)c3ccccc3n2)cc1OC,0.526% (inactive)
14,CC(=O)Nc1ccc(/C=C/C(=O)c2ccccc2)cc1,-0.329% (inactive)
15,O=C(CSc1ccc(-c2ccc(-n3cccn3)cc2)nn1)Nc1ccc([N+](=O)[O-])cc1,-0.399% (inactive)
16,COc1cccc(N2CC(NC(=O)c3ccc4ccccc4c3)CC2=O)c1 (stereo not drawn),-1.06% (inactive)
17,O=C(CSC(=S)N1CCCCC1)c1c(F)cccc1F,18.8% (active)
18,COc1ccc(Nc2ncnc3sc(C)cc23)cc1,-4.52% (inactive)
19,CC1CC(=O)N(CC(=O)Nc2cccc(Cl)c2)c2ccccc2S1(=O)=O (stereo not drawn),18.5% (active)
20,COc1ccc(NC(=O)C2COc3ccccc3O2)cc1 (stereo not drawn),3.21% (inactive)
21,Cc1ccc(-c2cc(=O)[nH]c(NCc3ccccc3)n2)cc1,4.99% (inactive)
